# Screens deposited in PubChem by Johns Hopkins Ion Channel Center.
# KCNQ2 enhance – potentiators of rat KCNQ2 potassium channel | Potassium voltage-gated channel subfamily KQT member 2 (Rattus norvegicus), O88943 | CHO-K1 KCNQ2, FluxOR thallium flux fluorescence; hits give high values | B-score at 10 µM | 0.54% of 310,000 active | AID 2239, 2010;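 active = fluorescence ratio B-score at least 3 SD of library B-scores, with initial fluorescence B-score within 3 of them, cut at about 5.3 in these data; same plate scores as AID 2156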;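 note: B-score of peak minus minimum over baseline fluorescence ratio after K+ and Tl+ stimulus; positive B-score means potentiation of KCNQ2 with more thallium influx and brighter signal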
# KCNQ2 block – rat KCNQ2 potassium channel inhibitors, primary screen, cell-based, CHO-K1, FluxOR thallium flux, B-score. 20 min; hits give low values. B-score at 10 µM. 1.1% of 310,000 active. AID 2156, 2009;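 active = fluorescence ratio B-score at most minus 3 library SDs, with starting brightness B-score within 2 library SDs, cut at about -5.5 in these data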
# KCNQ2 inh conf – rat KCNQ2 potassium channel inhibitors, confirmation, cell-based, thallium flux. shares compounds with KCNQ2 block. KCNQ2-expressing cells, inhibition; hits give low values. activity change, negative = inhibition, % at 10 µM. 57% of 1,000 active;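 note: 0% = vehicle wells and values are ratio percent relative to vehicle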
# KCNQ1 spec – human KCNQ1 channel inhibition, counter-screen for KCNQ2 inhibitor project, cell-based, FluxOR thallium flux; shares compounds with KCNQ2 block; KCNQ1-expressing cells, FluxOR thallium flux fluorescence; hits give low values; activity change, negative = inhibition, % at 10 µM; 15% of 1,000 active;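 active = activity change at least 3 SD of negative controls below their mean in both duplicate wells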;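 note: CHO cells stably transfected with KCNQ1 and depolarized by potassium stimulus; peak minus minimum fluorescence over baseline after thallium addition; 0% = vehicle negative control and -100% = blank without thallium stimulus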
# Target sequence (P51787 whole entry, looked up): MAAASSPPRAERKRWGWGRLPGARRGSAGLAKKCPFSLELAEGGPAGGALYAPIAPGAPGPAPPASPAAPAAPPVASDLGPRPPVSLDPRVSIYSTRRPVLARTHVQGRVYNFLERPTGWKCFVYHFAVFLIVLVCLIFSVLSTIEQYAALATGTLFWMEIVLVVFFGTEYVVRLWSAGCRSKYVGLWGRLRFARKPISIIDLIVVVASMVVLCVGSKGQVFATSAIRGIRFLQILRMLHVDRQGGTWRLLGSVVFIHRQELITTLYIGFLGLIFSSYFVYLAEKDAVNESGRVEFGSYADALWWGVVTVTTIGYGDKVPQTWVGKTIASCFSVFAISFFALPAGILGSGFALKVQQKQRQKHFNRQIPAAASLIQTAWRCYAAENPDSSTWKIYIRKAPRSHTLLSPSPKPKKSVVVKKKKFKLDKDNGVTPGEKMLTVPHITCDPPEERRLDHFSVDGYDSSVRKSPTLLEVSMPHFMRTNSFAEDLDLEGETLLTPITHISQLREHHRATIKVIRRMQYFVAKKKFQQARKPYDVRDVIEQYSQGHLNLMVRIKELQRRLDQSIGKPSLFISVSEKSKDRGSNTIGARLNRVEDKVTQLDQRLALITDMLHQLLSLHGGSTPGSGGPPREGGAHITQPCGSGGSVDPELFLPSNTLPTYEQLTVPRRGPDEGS
# CHO Tl ctr – thallium flux change in parental CHO cells, counter-screen for KCNQ2 inhibitor project | shares compounds with KCNQ2 block | hits give low values | activity change, % at 10 µM | 14% of 1,000 active | AID 493029, 2011;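 note: 0% = vehicle negative controls with stimulus buffer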
# KCNQ2 inh confirm – rat KCNQ2 channel inhibitors, confirmation, cell-based, automated patch clamp, single concentration; 49% of 550 active; shares compounds with KCNQ2 block; KCNQ2-expressing cells, automated patch clamp current; calls only at 10 µM; AID 588531, 2011
# * hit, by the source's call; i = inactive; / = not tested or not shown; + = active, no number. The list is not random: actives were taken first. Their share in the collection is about 1.6%. Unless noted, the rule behind the calls is not given here.
SMILES,KCNQ2 enhance,KCNQ2 block,KCNQ2 inh conf,KCNQ1 spec,CHO Tl ctr,others
COc1ccccc1NC(=O)C(=O)NCC(c1ccco1)N1CCc2ccccc21 (stereo not given),-7.2,-7.2*,i,i,i,
CCN(CC)CCN(Cc1cc2cc3c(cc2[nH]c1=O)OCO3)C(=S)NC,0.71,i,/,/,/,
CCc1cc2c(=O)[nH]c(N3CCCC3)nc2s1,/,i,/,/,/,
CC(=O)c1c(C)[nH]c(C(=O)Nc2nc(-c3ccc(Cl)cc3)cs2)c1C,0.73,i,/,/,/,
Cc1ccc(-n2ncc(C(=O)Nc3cc(Cl)ccc3Cl)c2C2CCNCC2)cc1,/,i,/,/,/,
O=C(CNC(=O)C1(c2ccccc2)CC1)Nc1ccc(F)c(F)c1,0.32,i,/,/,/,
c1coc(Cn2c(SCc3nc4ccccc4[nH]3)nnc2-c2cccs2)c1,/,i,/,/,/,
Cn1c(CN2CCN(c3ccc(Cl)cc3)CC2)nc2ccccc21,0.08,i,/,/,/,
Cc1ccc(N(CCC(=O)O)S(=O)(=O)c2ccccc2)cc1,0.81,i,/,/,/,
CN(C)C1(CN=Cc2cc(Cl)cc([N+](=O)[O-])c2O)CCCCC1,0.44,i,/,/,/,
CCCCn1nc(C(=O)Oc2ccc3c(C)cc(=O)oc3c2)c2ccccc2c1=O,/,i,/,/,/,
CC(NC(=O)c1ccccc1SCC(=O)N1CCCC1)c1ccc(F)cc1 (stereo not given),0.06,i,/,/,/,
O=C(CCN1CCCC1)c1cccs1,/,i,/,/,/,
O=C(Nc1ccc(Cl)cn1)c1cccc2c(Br)cccc12,/,i,/,/,/,
COc1ccc(C(C[N+](=O)[O-])c2c(C)[nH]n(-c3ccccc3)c2=O)cc1 (stereo not given),-7,-7*,-26%*,i,i,KCNQ2 inh confirm=i
COc1ccc(C(=O)CC(Nc2ccc([N+](=O)[O-])cc2)c2ccc(Cl)cc2)cc1 (stereo not given),-8.1,-8.1*,i,i,i,
CN(C)c1ccnc(N(Cc2ccccc2)Cc2ccccc2)c1C#N,-7.2,-7.2*,i,i,i,
O=C(CN1C(=O)NC2(CCCCCCC2)C1=O)NC1CCCc2ccccc21 (stereo not given),-7.5,-7.5*,-19%*,i,i,KCNQ2 inh confirm=+
CCOc1ccc(-c2cc(C(=O)Nc3ccc4c(c3)OCCO4)c3ccccc3n2)cc1,-9.1,-9.1*,i,i,i,
COc1ccccc1C(c1nnnn1CCc1ccccc1)N1CCN(c2ccccc2)CC1 (stereo not given),/,i,/,/,/,
Cc1cccc(C)c1NC(=O)[C@@]1(CC(=O)O)CC(/C=C/c2ccccc2)=NO1,0.14,i,/,/,/,
COc1cccc(NC(=S)N(Cc2ccc(Cl)cc2)Cc2ccc(C(=O)O)cc2)c1,/,i,/,/,/,
CCOc1ccccc1NC(=O)C(OC(=O)c1ccccc1O)c1ccccc1 (stereo not given),/,i,/,/,/,
O=C(O)CCC(=O)Nc1ccc(Oc2ncnc3cc(Cl)ccc23)nc1,/,i,/,/,/,
COc1ccccc1C(=O)n1nc(-c2ccccc2)nc1NCc1ccco1,-8.7,-8.7*,i,i,i,
SMILES,KCNQ2 enhance,KCNQ2 block,KCNQ2 inh conf,KCNQ1 spec,CHO Tl ctr,others
COC(=O)c1csc(S(=O)(=O)N2CCOCC2)c1OC,/,i,/,/,/,
CCn1c(SC(C)C(=O)NC2CCCc3ccccc32)nnc1-c1cccs1 (stereo not given),-8.4,-8.4*,i,i,i,
COc1cc(OC)cc(C(=O)Nn2cc(C(=O)Nc3c(F)cccc3F)c3ccccc3c2=O)c1,-6.9,-6.9*,i,i,i,
CC(=O)Nc1sc2c(c1C(c1ccccn1)N1CCCC1)CCCC2 (stereo not given),1,i,/,/,/,
Cc1ccc(NC(=O)C(Nc2cccc(C)c2)c2ccccc2)cc1 (stereo not given),-7.4,-7.4*,-28%*,i,i,KCNQ2 inh confirm=i
CC1(c2cccc(Br)c2)NC(=O)N(CC(=O)Nc2ccc(F)cc2)C1=O (stereo not given),/,i,/,/,/,
CCOC(=O)C1=NNC(C(=O)c2ccccc2)C1c1ccc(Cl)cc1 (stereo not given),-8.8,-8.8*,-18%*,i,i,KCNQ2 inh confirm=i
Cc1ccc(CS(=O)(=O)c2cn(CC(=O)N3CCOCC3)c3ccccc23)cc1,/,i,/,/,/,
O=C(/C=C/c1cccc(F)c1)NC1CCN(Cc2ccccc2)CC1,0.69,i,/,/,/,
Cc1ccc(Cl)cc1N1CCN(C(=O)Cn2ncn3cccc3c2=O)CC1,1.8,i,/,/,/,
